# In PubChem BioAssay:
# Values joined by “and” are separate entries in the source; they are usually repeats but may differ in a detail not shown here. Equal values may be shown once. Active and inactive are the calls of the source.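 How the source made its calls, unless noted: active means at least 20% inhibition of 6-phosphogluconate dehydrogenase activity; inactive means the rest.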 Peptide text beside a SMILES is read from it.
# Columns and labels:
# [1] = target: 6-phosphogluconate dehydrogenase, decarboxylating (Homo sapiens) (UniProt P52209); test: 6PGD enzyme inhibitors, primary screen, biochemical, human, recombinant enzyme, NADPH absorbance (AID 1159550); details: recombinant 6PGD, NADPH absorbance 341 nm; at 10 µM; stronger effect = higher value
# Sequence of 6-phosphogluconate dehydrogenase, decarboxylating (Homo sapiens) (P52209 whole entry, looked up): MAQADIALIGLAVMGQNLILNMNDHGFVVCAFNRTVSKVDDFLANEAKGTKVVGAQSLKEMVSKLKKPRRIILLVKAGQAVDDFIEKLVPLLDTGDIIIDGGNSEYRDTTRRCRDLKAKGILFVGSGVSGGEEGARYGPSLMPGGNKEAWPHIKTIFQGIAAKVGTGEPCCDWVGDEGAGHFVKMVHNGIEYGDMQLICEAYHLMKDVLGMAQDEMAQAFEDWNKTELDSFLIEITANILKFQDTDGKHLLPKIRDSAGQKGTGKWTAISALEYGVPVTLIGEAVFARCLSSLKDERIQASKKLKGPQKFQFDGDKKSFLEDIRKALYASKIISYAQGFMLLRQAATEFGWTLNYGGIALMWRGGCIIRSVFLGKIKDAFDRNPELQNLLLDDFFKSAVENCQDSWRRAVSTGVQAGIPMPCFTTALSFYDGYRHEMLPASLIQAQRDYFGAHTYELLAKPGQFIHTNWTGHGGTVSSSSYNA
# [2] = differential killing of epithelial or mesenchymal cells, primary screen, imaging, PC-3E GFP, TEM4-18 mCherry, co-culture (AID 1345086;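 active means compounds killing one labelled cell type while sparing the other, by normalised counts and ratio limits, not self-fluorescent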;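 on all read-outs here: cells exposed to compound for 72 h before imaging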;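 on red/green cell ratio (normalised): normalised mesenchymal count divided by normalised epithelial count so high means epithelial killing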); details: imaging cell counts, at 1 µM; for red/green cell ratio (normalised): actives lie on both sides, counts scaled to control wells, 1 = unselective
# [3] = target: Mitogen-activated protein kinase 7 (Homo sapiens) (UniProt Q13164); test: ERK5 transactivation activators in reporter cells, primary screen, cell-based, HTS (AID 1508626;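 active means luciferase signal above three times the same-plate solvent-only control wells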;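 further: luciferase driven by Gal4-ERK5 fusion binding five Gal4 sites before minimal TATA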); details: HeLa Gal4-ERK5 transactivation, 18 h, at 5 µM, stronger effect = higher value
# Sequence of Mitogen-activated protein kinase 7 (Homo sapiens) (Q13164 whole entry, looked up, the tested form may be a part): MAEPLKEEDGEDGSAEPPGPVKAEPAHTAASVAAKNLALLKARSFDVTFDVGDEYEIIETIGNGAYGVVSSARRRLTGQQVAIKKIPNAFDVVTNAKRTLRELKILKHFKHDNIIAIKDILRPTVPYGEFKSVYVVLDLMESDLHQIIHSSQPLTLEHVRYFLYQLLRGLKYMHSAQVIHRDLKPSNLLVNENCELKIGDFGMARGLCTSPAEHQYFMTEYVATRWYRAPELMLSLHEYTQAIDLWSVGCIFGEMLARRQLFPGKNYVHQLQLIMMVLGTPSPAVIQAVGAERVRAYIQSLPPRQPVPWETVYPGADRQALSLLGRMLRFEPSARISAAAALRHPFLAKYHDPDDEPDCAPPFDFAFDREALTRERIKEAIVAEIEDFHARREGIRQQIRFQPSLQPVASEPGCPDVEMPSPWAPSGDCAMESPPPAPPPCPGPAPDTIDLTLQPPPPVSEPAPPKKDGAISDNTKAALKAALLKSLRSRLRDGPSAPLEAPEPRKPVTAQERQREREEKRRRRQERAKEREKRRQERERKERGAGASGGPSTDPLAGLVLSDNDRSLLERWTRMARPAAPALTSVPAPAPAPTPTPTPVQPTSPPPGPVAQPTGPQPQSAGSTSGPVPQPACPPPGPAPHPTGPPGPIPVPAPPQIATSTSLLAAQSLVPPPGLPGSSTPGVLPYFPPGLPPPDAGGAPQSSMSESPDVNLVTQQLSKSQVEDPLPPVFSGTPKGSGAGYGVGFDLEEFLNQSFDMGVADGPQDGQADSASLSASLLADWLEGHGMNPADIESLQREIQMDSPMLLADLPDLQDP
# [4] = measured here: epithelial PC-3E GFP cell survival
# [5] = measured here: mesenchymal TEM4-18 mCherry cell survival
Structure (SMILES),inhibition [1],red/green cell ratio (normalised) [2],"normalised cell number [2, 4]","normalised cell number [2, 5]",luciferase signal [3]
O=C1c2ccccc2C(=O)c2c(O)c(O)cc(O)c21,17.9% (inactive),1.09 (inactive),0.94,1.02,100 AU (inactive)
CC(=O)Oc1cc(-c2coc3cc(OC(C)=O)c(OC(C)=O)c(OC(C)=O)c3c2=O)cc(OC(C)=O)c1OC(C)=O,-14.8% (inactive),0.88 (inactive),1.23,1.08,36 AU (inactive)
CC(C)=CCC/C(C)=C/CC/C(C)=C/CO,1.99% (inactive),0.89 (inactive),1.03,0.91,88 AU (inactive)
CC(=O)O[C@H]1CCC2(C)C3=C(CCC2C1(C)C)[C@]1(C)CCC(C(C)CCC=C(C)C)[C@@]1(C)CC3 (stereo not given in full),12.8% (inactive),0.97 (inactive),0.86,0.83,52 AU (inactive)
NCCC(=O)N[C@@H](Cc1cnc[nH]1)C(=O)O,-1.18% (inactive),1.1 (inactive),0.93,1.03,100 AU (inactive)
C=C1C(N)CC2CC1C2(C)C (stereo not given),16.7% (inactive),1.05 (inactive),1.09,1.15,60 AU (inactive)
C=CC(C1=CC(=O)C(OC)=CC1=O)c1ccccc1 (stereo not given),-2.35% (inactive),1.14 (inactive),0.95,1.08,60 AU (inactive)
Cc1cc(O)c(C)c(O)c1C(=O)O,-9.88% (inactive),0.88 (inactive),1.09,0.97,72 AU (inactive)
O=c1cc(-c2cc(O)c(O)c(O)c2)oc2cc(O)cc(O)c12,5.62% (inactive),1.14 (inactive),0.99,1.12,72 AU (inactive)
CC1=CCc2c(cc3oc(C)cc(=O)c3c2O)OC1,0.892% (inactive),1.1 (inactive),1.02,1.12,16 AU (inactive)
S=c1[nH]c2ccccc2s1,-1.67% (inactive),0.97 (inactive),1.13,1.09,48 AU (inactive)
CC1=CC2C(CC1=O)C(C)=CCC2C(C)C (stereo not given),2.64% (inactive),1.21 (inactive),1.06,1.28,24 AU (inactive)
CC(C)C[C@H](N)C(=O)N[C@@H](C)C(=O)O (H-Leu-Ala-OH),3.68% (inactive),0.74 (inactive),1.26,0.93,16 AU (inactive)
COc1ccc(C(=O)O)c(O)c1OC,17.2% (inactive),1.11 (inactive),1.01,1.12,56 AU (inactive)
CC(=O)OC1CCC23CC1(C)CCC2C(C)(C)CC3OC(C)=O (stereo not given),-1.38% (inactive),1.04 (inactive),1.07,1.11,80 AU (inactive)
CC(C)=CC1C(CO)C1(C)C (stereo not given),2.26% (inactive),0.97 (inactive),0.97,0.94,68 AU (inactive)
COc1ccc(-c2c(O)c3c(OC)c4c(cc3oc2=O)OC(C)(C)C=C4)cc1,11.4% (inactive),0.9 (inactive),1.02,0.92,88 AU (inactive)
COc1c(O)cccc1O,-5.16% (inactive),0.77 (inactive),0.96,0.74,76 AU (inactive)
CC(C)c1ccc2c(c1)CCC1[C@](C)(CN)CCC[C@]21C (stereo not given in full),0.884% (inactive),0.87 (inactive),0.95,0.83,48 AU (inactive)
O=c1c(-c2ccccc2)coc2cc(O)cc(O)c12,-1.41% (inactive),0.93 (inactive),1.2,1.12,40 AU (inactive)
O=C(O)CCCN1C(=O)c2cccc3cccc(c23)C1=O,-3.59% (inactive),0.82 (inactive),1.29,1.06,48 AU (inactive)
CCOc1ccc(C(=O)c2ccc(O)c(O)c2O)cc1,-12.8% (inactive),0.88 (inactive),0.99,0.87,104 AU (inactive)
CC(=O)Oc1cc(OC(C)=O)c2c(c1)O[C@H](c1ccc(OC(C)=O)c(OC(C)=O)c1)[C@H](OC(C)=O)C2,13.2% (inactive) and -3.23% (inactive),0.86 (inactive),1.41,1.21,48 AU (inactive)
COC(=O)c1c(C)cc(OC(=O)c2c(C)cc(O)c(C=O)c2O)c(C)c1O,1.13% (inactive),0.78 (inactive),1.24,0.97,12 AU (inactive)
COc1cc(O)cc(OC)c1OC,-0.756% (inactive),1.04 (inactive),1.01,1.04,20 AU (inactive)
C#CCCCCCCCCCCCC(O)CC(O)COC(C)=O (stereo not given),8.03% (inactive),0.83 (inactive),1.1,0.91,60 AU (inactive)

Structure (SMILES),inhibition [1],red/green cell ratio (normalised) [2],"normalised cell number [2, 4]","normalised cell number [2, 5]",luciferase signal [3]
Cc1cc(=O)oc2cc(O)c(O)cc12,8.55% (inactive),0.79 (inactive),1.15,0.91,60 AU (inactive)
COc1ccc(-c2cc(=O)c3c(OC(C)=O)cc(OC(C)=O)cc3o2)cc1,-1.6% (inactive),0.89 (inactive),1.06,0.95,60 AU (inactive)
Oc1ccc([C@H]2Oc3cc(O)cc(O)c3C[C@H]2O)cc1,2.29% (inactive),0.95 (inactive),0.99,0.94,140 AU (inactive)
O=C(O)c1nc2cc(Cl)c(Cl)cc2[nH]c1=O,-11.6% (inactive),0.95 (inactive),1.19,1.12,36 AU (inactive)
Cc1ccc2c(c1)CC[C@H]1CC(=O)CC[C@]21C,-2.97% (inactive),1.02 (inactive),1.12,1.14,16 AU (inactive)
CC(C)=CCc1c2c(c3occ(-c4ccc(O)cc4)c(=O)c3c1O)C=CC(C)(C)O2,8.7% (inactive),1.02 (inactive),1.04,1.06,392 AU (active)
Cc1cc(OC(=O)c2c(C)cc(O)cc2O)cc(O)c1C(=O)O,1.29% (inactive),0.82 (inactive),1.06,0.87,12 AU (inactive)
NC(C(=O)O)C(O)C(=O)O (stereo not given),17.7% (inactive),1.01 (inactive),1.05,1.06,260 AU (active)
C=C1CCC(C2CC(=O)OC2=O)C(=O)CCC2C1CC2(C)C (stereo not given),13.1% (inactive),0.84 (inactive),1.27,1.06,144 AU (inactive)
O=C(O[C@@H]1Cc2c(O)cc(O)cc2O[C@@H]1c1ccc(O)c(O)c1)c1cc(O)c(O)c(O)c1,5.78% (inactive),0.99 (inactive),0.85,0.83,52 AU (inactive)
COc1c2ccccc2nc2occc12,7.87% (inactive),1.02 (inactive),1.03,1.05,40 AU (inactive)
C=C[C@@](C)(O)CCC1C(=C)CCC2[C@@](C)(CO)CCC[C@]12C (stereo not given in full),4.45% (inactive),0.89 (inactive),1.15,1.03,36 AU (inactive)
C=CC(C)(O)CC/C=C(\C)CCC=C(C)C (stereo not given),-3.52% (inactive),1.02 (inactive),0.95,0.98,68 AU (inactive)
COc1cc(O)c(C(=O)c2ccccc2)cc1O,-3.44% (inactive),0.89 (inactive),1.31,1.17,48 AU (inactive)
COc1ccc2c(c1)OC[C@@H](Cc1ccc(OC)c(OC)c1)[C@@H]2O,11.8% (inactive),0.93 (inactive),0.92,0.85,68 AU (inactive)
Nc1nc2ncc(=O)[nH]c2c(=O)[nH]1,-1.84% (inactive),1.01 (inactive),1.17,1.18,56 AU (inactive)
CCOc1cccc(C(=O)c2ccc(O)c(O)c2O)c1,11.3% (inactive),0.95 (inactive),1.01,0.96,116 AU (inactive)
COc1ccc2c(c1)OC[C@@H](Cc1ccc(OC)c(OC)c1)[C@H]2O,15.8% (inactive),1.09 (inactive),0.98,1.07,76 AU (inactive)
COc1cc(-c2coc3cc(O[C@@H]4O[C@H](CO)[C@@H](O)[C@H](O)[C@H]4O)c(OC)c(O)c3c2=O)cc(O)c1OC,-0.763% (inactive),0.96 (inactive),0.99,0.95,68 AU (inactive)
CCCCC[C@H](CC(=O)O)C(=O)O,0.671% (inactive),0.96 (inactive),0.99,0.94,40 AU (inactive)
CC1=CC(=O)C(C(C)C)=CC1=O,-9.74% (inactive),0.97 (inactive),0.99,0.96,24 AU (inactive)
Nc1ccccc1C(=O)CC(N)C(=O)O (stereo not given),-2.44% (inactive),1.23 (inactive),0.56,0.69,68 AU (inactive)
COc1c(O)cc2oc3cc(O)c(CC=C(C)C)c(O)c3c(=O)c2c1CC=C(C)C,11.6% (inactive),0.81 (inactive),1.13,0.91,40 AU (inactive)
COC(=O)c1c(C)cc(O)cc1O,7.84% (inactive),1.06 (inactive),0.91,0.97,36 AU (inactive)
CC1=C2C(O)C(=O)OC3CC4C(C)(C)C(=O)C=C[C@]4(C)C(CC1)[C@]23C (stereo not given in full),-6.52% (inactive),1.05 (inactive),0.98,1.02,144 AU (active)
COC1=CC(=O)C(C(=O)c2ccccc2)=CC1=O,-0.278% (inactive),1.01 (inactive),1.01,1.03,72 AU (inactive)
